# Results filed as inconclusive are left out. Calls of active or inactive are those of the source. How the source made its calls, unless noted: active means hit-call score of the fitted dose curve at least 0.9, where 1 is the maximum; inactive means score below 0.9.
# How the values were obtained:
# [1] = CCTE_Mundy_HCI_Cortical_Synap_Neur_Matur_NeuriteLength: CCTE's Synaptogenesis and Neurite Maturation Assay in rat cortical cells for Neurite Length, Mundy Lab (AID 2284214)
# In short: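 Cultures of rat primary cortical cells received chemical at DIV 7 and were fixed at DIV 12, after glial arrest with AraC at DIV 5. Neurite length was measured by automated imaging of MAP2 immunofluorescence.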
# [2] = CCTE_Mundy_HCI_Cortical_Synap_Neur_Matur_NeuriteSpotCountPerNeuron: CCTE's Synaptogenesis and Neurite Maturation Assay in rat cortical cells for Neurite Spot Count per Neuron Count, Mundy Lab (AID 2284215)
# In short: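 Rat cortical primary cultures; AraC DIV 5 to arrest glia; dosing + media change DIV 7; fixed DIV 12. Anti-MAP2/anti-synaptophysin, Hoechst nuclei; HCI puncta count per neuron, positive fitting direction vs DMSO.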
# [3] = CCTE_Mundy_HCI_Cortical_Synap_Neur_Matur_SynapseCount: CCTE's Synaptogenesis and Neurite Maturation Assay in rat cortical cells for Synapse Count, Mundy Lab (AID 2284218)
# In short: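 Cells were plated, allowed 2 hr to attach, treated with AraC at DIV 5, then exposed to chemicals from DIV 7 until DIV 12. After fixation and MAP2/synaptophysin immunolabelling, synapses per neuron were quantified by automated imaging against DMSO.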
# [4] = CCTE_Mundy_HCI_Cortical_Synap_Neur_Matur_CellBodySpotCount: CCTE's Synaptogenesis and Neurite Maturation Assay in rat cortical cells for Cell Body Spot Count, Mundy Lab (AID 2284223)
# In short: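 Rat cortical neurons; AraC @ DIV 5; dose + media change DIV 7; fix DIV 12; anti-MAP2/anti-synaptophysin IF, Hoechst; HCI count of soma synaptophysin puncta/neuron; DMSO = negative control.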
# [5] = CCTE_Mundy_HCI_hNP1_Pro_ResponderAvgInten: CCTE's Proliferation Assay in human neuroprogenitor cells, Mundy Lab (AID 2284224; active means hit-call score of the fitted dose curve at least 0.9, where 1 is the maximum;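 further: human neural progenitor cells hNP1 derived from WA09 embryonic stem cells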)
# In short: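 Human neuroprogenitors (hNP1, WA09 lineage) receive test chemical after 40 to 44 hours of attachment. A four-hour BrdU pulse begins twenty hours later, followed by fixation and high content imaging; signal is referenced to DMSO controls.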
# [6] = UKN2_HCS_IMR90_cell_viability: Viability Assessment in the University of Konstanz (UKN) Leist Lab Neural Crest Cell Migration Assay in human induced IMR90 Pluripotent Stem Cells (UKN2) (AID 2284233);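 further: viability of neural crest cells differentiated from IMR90 iPSC measured by calcein-AM fluorescence imaging; cells exposed to compound for 24 h after a 24 h migration phase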
# In short: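 cMINC format, iPSC-derived neural crest (IMR90); 24 h migration (EGF/FGF, N2-S), then 24 h toxicant. Calcein-AM/H-33342 stain 30 min; fluorescence intensity by HCS; DMSO-normalised, bidirectional fitting.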
# [7] = CCTE_Mundy_HCI_Cortical_NOG_NeuronCount: CCTE's Neurite Outgrowth Assay in rat cortical cells for Neuron Count, Mundy Lab (AID 2284236; active means hit-call score of the fitted dose curve at least 0.9, where 1 is the maximum;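 further: neurons counted by imaging betaIII-tubulin and Hoechst stained cortical cells; cells exposed to compound for about 48 hours before fixation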)
# In short: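 Read-out: neuron number by high-content imaging of betaIII-tubulin (Alexa Fluor-488) and Hoechst-labelled rat primary cortical cells.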
# [8] = CCTE_Mundy_HCI_Cortical_NOG_BPCount: CCTE's Neurite Outgrowth Assay in rat cortical cells for Branch Point Count, Mundy Lab (AID 2284237);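 further: branch points counted about two days after chemical exposure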
# In short: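 Measured 50.33 h after dosing, this morphology endpoint uses rat primary cortical cultures labelled for betaIII-tubulin. Branch points are quantified by high-content imaging, with DMSO as negative control and baseline.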
# [9] = CCTE_Mundy_HCI_hNP1_Casp3_7: CCTE's Caspase-Glo 3/7 Assay in human neuroprogenitor cells for Apoptosis, Mundy Lab (AID 2284240)
# In short: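 Neuroepithelial-lineage stem cells from WA09 embryonic cells were treated with chemicals after 40–44 h of culture. Twenty-four hours later, caspase-3/7 activation was detected luminescently after a 30 min room-temperature reagent step, with DMSO as baseline.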
# [10] = CCTE_Mundy_HCI_hNP1_CellTiter: CCTE's Cell Titer-Glo 2 Assay in human neuroprogenitor cells for Viability, Mundy Lab (AID 2284241; active means hit-call score of the fitted dose curve at least 0.9, where 1 is the maximum)
# In short: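 Measures ATP content in human neural progenitors derived from WA09 embryonic cells. Read-out at 26.5 hours after dosing, with DMSO serving as the negative control and baseline.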
# [11] = CCTE_Mundy_HCI_Cortical_Synap_Neur_Matur_NeuronCount: CCTE's Synaptogenesis and Neurite Maturation Assay in rat cortical cells for Neuron Count, Mundy Lab (AID 2284242; active means hit-call score of the fitted dose curve at least 0.9, where 1 is the maximum;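 further: neuron number from Hoechst nuclei and MAP2 staining by high-content imaging; hits reduce neuron count versus DMSO baseline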)
# In short: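 Cortical cells from rat are plated, treated with AraC at DIV 5, and exposed to test chemicals with a media change at DIV 7. At DIV 12 they are fixed and immunostained (MAP2, synaptophysin), and imaged neuron counts are compared against DMSO controls.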
# [12] = IUF_NPC2c_oligodendrocyte_migration_120hr: Leibniz Research Institute for Environmental Medicine (IUF) 120-hour Neural Progenitor Cell Migration Assay for Oligodendrocyte Migration (NPC2c) (AID 2284297)
# In short: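 Read-out is the mean distance of O4-positive oligodendrocytes from the sphere core edge at 120 h, normalized to radial glia migration and fitted in the gain direction against DMSO. Spheres of primary human neural progenitors differentiated on laminin under continuous compound exposure.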
# [13] = IUF_NPC2a_radial_glia_migration_120hr: Leibniz Research Institute for Environmental Medicine (IUF) 120-hour Neural Progenitor Cell Migration Assay for Radial Glia Migration (NPC2a) (AID 2284298)
# In short: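 Readout: distance in um from sphere core edge to migration-area edge, derived from Hoechst nuclei density with a threshold-defined polynomial boundary. Spheres: hNPC, GW 16-19, 0.3 mm, on PDL/laminin; exposure 5 days; DMSO is baseline.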
# [14] = IUF_NPC2b_neuronal_migration_120hr: Leibniz Research Institute for Environmental Medicine (IUF) 120-hour Neural Progenitor Cell Migration Assay for Neuron Migration (NPC2b) (AID 2284300)
# In short: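 Read-out is mean distance from sphere edge to each TUBB3-positive neuron at 120 h, expressed relative to radial glia migration distance and to DMSO baseline. Single 0.3 mm human NPC spheres differentiated on laminin under continuous compound exposure.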
# [15] = IUF_NPC3_neuronal_differentiation_120hr: Leibniz Research Institute for Environmental Medicine (IUF) 120-hour Neuronal Differentiation Assay (NPC3) (AID 2284301)
# In short: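 Neuronal differentiation of primary human neural progenitors measured by high-content imaging: percent TUBB3+ of Hoechst+ nuclei within migrated area at 120 h, seven-point serial dilution plus solvent control, gain or loss relative to DMSO.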
# [16] = IUF_NPC4_neurite_length_120hr: Leibniz Research Institute for Environmental Medicine (IUF) 120-hour Neuronal Morphology Assay for Neurite Length (NPC4) (AID 2284302)
# In short: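 Neurons from differentiating human fetal neural progenitor spheres are scored for average neurite length after five days of compound exposure. Fitting uses DMSO as negative control.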
# [17] = IUF_NPC5_oligodendrocyte_differentiation_120hr: Leibniz Research Institute for Environmental Medicine (IUF) 120-hour Oligodendrocyte Differentiation Assay (NPC5) (AID 2284304; active means hit-call score of the fitted dose curve at least 0.9, where 1 is the maximum;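 further: primary human fetal neural progenitor spheres plated to migrate and differentiate; share of O4-positive cells among Hoechst nuclei found by CNN image analysis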)
# In short: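 Oligodendrocyte differentiation was scored after 120 h as the O4-positive share of Hoechst-stained nuclei across the neurosphere migration area, using a trained convolutional neural network on high-content fluorescence images. Human fetal neural progenitor spheres were dosed from day 0, normalised to DMSO.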
# [18] = IUF_NPC4_neurite_area_120hr: Leibniz Research Institute for Environmental Medicine (IUF) 120-hour Neuronal Morphology Assay for Neurite Area (NPC4) (AID 2284305; active means hit-call score of the fitted dose curve at least 0.9, where 1 is the maximum)
# In short: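 Endpoint at 120 h: automated imaging of TUBB3/Hoechst-stained differentiating human neural progenitor spheres, neurite area per neuron from skeletonization. DMSO solvent control, not above 0.1%, set the baseline; medium was half-replaced on day 3.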
# [19] = IUF_NPC2-5_cytotoxicity_72hr: Cytotoxicity Assessment at 72 hours in the Leibniz Research Institute for Environmental Medicine (IUF) Neural Progenitor Cell Migration and Differentiation Assay for Cytotoxicity (NPC2-5) (AID 2284306; active means hit-call score of the fitted dose curve at least 0.9, where 1 is the maximum;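 further: LDH release into supernatant measured by resorufin fluorescence marking membrane damage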)
# In short: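 Primary human neural progenitor spheres migrate and differentiate on laminin. Compound is present from the start of differentiation, with DMSO kept at or below 0.1%. At 72 h, supernatant LDH is quantified fluorometrically, with values fitted in the positive direction.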
# [20] = IUF_NPC2-5_cytotoxicity_120hr: Cytotoxicity Assessment at 120 hours in the Leibniz Research Institute for Environmental Medicine (IUF) Neural Progenitor Cell Migration and Differentiation Assay (NPC2-5) (AID 2284307; active means hit-call score of the fitted dose curve at least 0.9, where 1 is the maximum;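 further: LDH released into supernatant as membrane damage marker via resorufin fluorescence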)
# In short: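 Sphere plating starts differentiation and exposure together at day 0. Compound solution is half-replaced on day 3. At 120 h, medium supernatant is taken for an LDH membrane-integrity read based on resazurin reduction to resorufin fluorescence.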
# [21] = IUF_NPC2-5_cell_number_120hr: Cell Number Assessment at 120 hours in the Leibniz Research Institute for Environmental Medicine (IUF) Neural Progenitor Cell Migration and Differentiation Assay (NPC2-5) (AID 2284308);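 further: count of Hoechst-stained nuclei in migration zone around plated human neural progenitor spheres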
# In short: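 hNPC spheres, one per well, PDL/laminin, N2 medium, 37C, 5% CO2. Dosing day 0 → half-medium change with fresh compound day 3 → fix 120 h. Readout: Hoechst+ nuclei count, migration area; 7 concentrations plus solvent control.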
# [22] = IUF_NPC2-5_viability_120hr: Viability Assessment at 120 hours in the Leibniz Research Institute for Environmental Medicine (IUF) Neural Progenitor Cell Migration and Differentiation Assay (NPC2-5) (AID 2284312)
# In short: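 Human fetal (GW 16-19) neural progenitor spheres of 0.3 mm were plated on poly-D-lysine/laminin in N2 differentiation medium and exposed from day 0 for 120 h, with half-medium refresh at day 3. Viability was read as alamar blue resazurin-to-resorufin fluorescence against DMSO.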
# [23] = CCTE_Mundy_HCI_iCellGluta_NOG_NeuriteLength: CCTE's Neurite Outgrowth Assay in iCellGluta cells for Neurite Length, Mundy Lab (AID 2284318; active means hit-call score of the fitted dose curve at least 0.9, where 1 is the maximum)
# In short: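 Automated high-content imaging of betaIII-tubulin (Alexa Fluor-488) and Hoechst-stained cells gave neurite length, normalized to the DMSO baseline.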
# [24] = IUF_NPC1_cytotoxicity_72hr: Cytotoxicity Assessment at 72 hours in the Leibniz Research Institute for Environmental Medicine (IUF) Neural Progenitor Cell Proliferation Assay (NPC1) (AID 2284332; active means hit-call score of the fitted dose curve at least 0.9, where 1 is the maximum;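 further: rising LDH signal means more cytotoxicity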)
# In short: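 Membrane-integrity loss is scored from LDH released into the medium, detected as resorufin fluorescence, with activity fitted upward relative to baseline. Test material stays on human fetal-derived progenitor spheres for 72 h.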
# [25] = CCTE_Mundy_HCI_iCellGluta_NOG_NeuronCount: CCTE's Neurite Outgrowth Assay in iCellGluta cells for Neuron Count, Mundy Lab (AID 2284340; active means hit-call score of the fitted dose curve at least 0.9, where 1 is the maximum;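 further: cells fixed about 48 h after compound addition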)
# In short: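 Neuron count read by automated high-content imaging of Hoechst 33342 and betaIII-tubulin/Alexa Fluor-488 labelling in human iPSC glutamatergic neurons. Activity fitted relative to DMSO.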
# [26] = CCTE_Mundy_HCI_iCellGluta_NOG_NeuriteCount: CCTE's Neurite Outgrowth Assay in iCellGluta cells for Neurite Count, Mundy Lab (AID 2284342; active means hit-call score of the fitted dose curve at least 0.9, where 1 is the maximum;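 further: chemical exposure about 48 hours starting 2 hours after plating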)
smiles,measurement,setting,value
CC(CNC(=S)[S-])NC(=S)[S-].[Zn+2] (stereo unspecified),AC50,[1],50 µM (active)
same,AC50,[2],50 µM (active)
same,AC50,[3],50 µM (active)
same,outcome,[4],inactive
same,outcome,[5],inactive
same,outcome,[6],inactive
same,AC50,[7],19.2 µM (active)
same,AC50,[8],22.2 µM (active)
same,AC50,[9],11.1 µM (active)
same,outcome,[10],inactive
same,AC50,[11],82.3 µM (active)
same,outcome,[12],inactive
same,AC50,[13],12.5 µM (active)
same,outcome,[14],inactive
same,outcome,[15],inactive
same,AC50,[16],50 µM (active)
same,outcome,[17],inactive
same,AC50,[18],39.2 µM (active)
same,AC50,[19],60.5 µM (active)
same,AC50,[20],9.92 µM (active)
same,AC50,[21],50 µM (active)
same,outcome,[22],inactive
same,AC50,[23],13 µM (active)
same,outcome,[24],inactive
same,AC50,[25],12.7 µM (active)
same,AC50,[26],21.2 µM (active)
